Data published in PubChem BioAssay AID1159580 (chemical genetic matrix, 2015).
Values joined by “and” are separate entries in the source; they are usually repeats but may differ in a detail not shown here. Equal entries are not always repeated. About 2,000 (36%) of roughly 5,500 compounds were called active. Another 18% or so got no clear call; they are omitted. No stated cut-off is given here; in the data, active means normalized growth mostly below about 0.91 (no sharp cut-off); inconclusive means no clear call, values can overlap the other calls; inactive means mostly above about 0.92. This is one part of the list.

Test: chemical genetic growth profiling, strain panel (AID 1159580);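 further: tested at 20 µM; growth read once vehicle control cultures reached saturation at 30 °C; 1 = growth at the plate median or of vehicle wells; lower values mean less growth of the strain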
Details: growth OD

Measured: normalized growth

NC1CC1c1ccccc1 (stereo not drawn)
inactive: S. cerevisiae deletion strains, locus YAL013W, strain DEP1, active compounds read low 1.02 | S. cerevisiae deletion strains, locus YAL040C, strain CLN3, active compounds read low 0.989 | S. cerevisiae deletion strains, locus YBR021W, strain FUR4, active compounds read low 1.02 | S. cerevisiae deletion strains, locus YBR229C, strain ROT2, active compounds read low 1.02 | S. cerevisiae deletion strains, locus YCL029C, strain bik1, active compounds read low 0.985 | S. cerevisiae deletion strains, locus YCL061C, strain MRC1 (second series), active compounds read low 1.01 | S. cerevisiae deletion strains, locus YDL035C, strain GPR1, active compounds read low 1.02 | S. cerevisiae deletion strains, locus YDL074C, strain BRE1, active compounds read low 1.05 | S. cerevisiae deletion strains, locus YDL101C, strain DUN1, active compounds read low 1.03 | S. cerevisiae deletion strains, locus YDL134C, strain PPH21, active compounds read low 1.02 | S. cerevisiae deletion strains, locus YDL185W, strain tfp1, active compounds read low 0.989 | S. cerevisiae deletion strains, locus YDL192W, strain arf1, active compounds read low 0.988 | S. cerevisiae deletion strains, locus YDR101C, strain arx1, active compounds read low 0.976 | S. cerevisiae deletion strains, locus YDR150W, strain NUM1, active compounds read low 1.02 | S. cerevisiae deletion strains, locus YDR162C, strain NBP2, active compounds read low 1.03 | S. cerevisiae deletion strains, locus YDR318W, strain mcm21, active compounds read low 0.979 | S. cerevisiae deletion strains, locus YDR363W, strain ESC2, active compounds read low 0.946 | S. cerevisiae deletion strains, locus YDR388W, active compounds read low 0.981 | S. cerevisiae deletion strains, locus YDR502C, strain sam2, active compounds read low 0.995 | S. cerevisiae deletion strains, locus YEL061C, strain CIN8, active compounds read low 1.01 | S. cerevisiae deletion strains, locus YER002W, strain NOP16, active compounds read low 1.02 | S. cerevisiae deletion strains, locus YER110C, active compounds read low 0.981 | S. cerevisiae deletion strains, locus YER155C, strain BEM2, active compounds read low 1.01 | S. cerevisiae deletion strains, locus YER167W, strain BCK2, active compounds read low 1.01 | S. cerevisiae deletion strains, locus YGL078C, strain dbp3, active compounds read low 0.988 | S. cerevisiae deletion strains, locus YGL086W, strain mad1, active compounds read low 0.975 | S. cerevisiae deletion strains, locus YGL248W, strain PDE1, active compounds read low 1.03 | S. cerevisiae deletion strains, locus YGR078C, strain PAC10, active compounds read low 1.02 | S. cerevisiae deletion strains, locus YGR135W, strain pre9, active compounds read low 0.994 | S. cerevisiae deletion strains, locus YGR229C, strain SMI1, active compounds read low 1.02 | S. cerevisiae deletion strains, locus YGR252W, strain gcn5, active compounds read low 0.922 | S. cerevisiae deletion strains, locus YHR030C, strain SLT2, active compounds read low 1.01 | S. cerevisiae deletion strains, locus YHR079C, strain IRE1 (second series), active compounds read low 0.981 | S. cerevisiae deletion strains, locus YHR094C, strain hxt1, active compounds read low 0.99 | S. cerevisiae deletion strains, locus YHR129C, strain ARP1, active compounds read low 1.02 | S. cerevisiae deletion strains, locus YHR200W, strain rpn10, active compounds read low 0.991 | S. cerevisiae deletion strains, locus YIL066C, strain RNR3, active compounds read low 1.02 | S. cerevisiae deletion strains, locus YIL073C, strain SPO22, active compounds read low 0.972 | S. cerevisiae deletion strains, locus YIL125W, strain kgd1, active compounds read low 0.987 | S. cerevisiae deletion strains, locus YIR030C, strain dcg1, active compounds read low 0.993 | S. cerevisiae deletion strains, locus YJL095W, strain BCK1, active compounds read low 1.03 | S. cerevisiae deletion strains, locus YJL134W, strain LCB3, active compounds read low 1.02 | S. cerevisiae deletion strains, locus YJL168C, strain set2, active compounds read low 0.988 | S. cerevisiae deletion strains, locus YJL187C, strain SWE1 (second series), active compounds read low 1.02 | S. cerevisiae deletion strains, locus YJR043C, strain POL32, active compounds read low 0.992 | S. cerevisiae deletion strains, locus YJR075W, strain HOC1, active compounds read low 1.01 and 1.03 | S. cerevisiae deletion strains, locus YKL009W, strain mrt4, active compounds read low 1.01 | S. cerevisiae deletion strains, locus YKL068W, active compounds read low 0.997 | S. cerevisiae deletion strains, locus YKL085W, strain MDH1 (second series), active compounds read low 1.03 | S. cerevisiae deletion strains, locus YKL085W, strain MDH1, active compounds read low 1.03 | S. cerevisiae deletion strains, locus YKL190W, strain CNB1, active compounds read low 1.02 | S. cerevisiae deletion strains, locus YKR001C, strain vps1, active compounds read low 0.987 | S. cerevisiae deletion strains, locus YLR039C, strain RIC1, active compounds read low 1.06 | S. cerevisiae deletion strains, locus YLR058C, strain SHM2, active compounds read low 1.02 | S. cerevisiae deletion strains, locus YLR102C, strain apc9, active compounds read low 0.996 | S. cerevisiae deletion strains, locus YLR262C, strain YPT6, active compounds read low 1.05 | S. cerevisiae deletion strains, locus YLR268W, strain sec22, active compounds read low 0.989 | S. cerevisiae deletion strains, locus YLR330W, strain CHS5, active compounds read low 1.01 | S. cerevisiae deletion strains, locus YLR342W, strain FKS1 (second series), active compounds read low 0.994 | S. cerevisiae deletion strains, locus YLR371W, strain rom2, active compounds read low 0.984 | S. cerevisiae deletion strains, locus YLR418C, strain cdc73, active compounds read low 0.992 | S. cerevisiae deletion strains, locus YML016C, strain PPZ1, active compounds read low 1.03 | S. cerevisiae deletion strains, locus YML032C, strain rad52, active compounds read low 0.975 | S. cerevisiae deletion strains, locus YML124C, strain tub3, active compounds read low 0.997 | S. cerevisiae deletion strains, locus YMR078C, strain ctf18, active compounds read low 0.981 | S. cerevisiae deletion strains, locus YMR223W, strain ubp8, active compounds read low 0.972 | S. cerevisiae deletion strains, locus YMR263W, strain SAP30, active compounds read low 1.03 | S. cerevisiae deletion strains, locus YMR307W, strain GAS1, active compounds read low 0.976 and 1.01 | S. cerevisiae deletion strains, locus YNL067W, strain RPL9B, active compounds read low 1.03 | S. cerevisiae deletion strains, locus YNL128W, strain TEP1, active compounds read low 1.03 | S. cerevisiae deletion strains, locus YNL153C, strain GIM3, active compounds read low 1.03 and 0.972 | S. cerevisiae deletion strains, locus YNL175C, strain NOP13, active compounds read low 0.999 | S. cerevisiae deletion strains, locus YNL197C, strain WHI3, active compounds read low 1.01 | S. cerevisiae deletion strains, locus YNL224C, strain SQS1, active compounds read low 1 | S. cerevisiae deletion strains, locus YNL233W, strain BNI4, active compounds read low 1.02 | S. cerevisiae deletion strains, locus YNL250W, strain rad50, active compounds read low 1.01 | S. cerevisiae deletion strains, locus YNL271C, strain bni1, active compounds read low 0.978 | S. cerevisiae deletion strains, locus YNL298W, strain CLA4, active compounds read low 0.996 | S. cerevisiae deletion strains, locus YNL307C, strain MCK1, active compounds read low 0.979 | S. cerevisiae deletion strains, locus YNL322C, strain KRE1, active compounds read low 1.02 | S. cerevisiae deletion strains, locus YNR052C, strain pop2, active compounds read low 0.968 | S. cerevisiae deletion strains, locus YOL006C, strain TOP1, active compounds read low 1.09 | S. cerevisiae deletion strains, locus YOL147C, strain pex11, active compounds read low 0.989 | S. cerevisiae deletion strains, locus YOR061W, strain CKA2, active compounds read low 1.02 | S. cerevisiae deletion strains, locus YOR069W, strain VPS5, active compounds read low 1.01 | S. cerevisiae deletion strains, locus YOR083W, strain WHI5 (second series), active compounds read low 1 | S. cerevisiae deletion strains, locus YOR136W, strain idh2, active compounds read low 0.981 | S. cerevisiae deletion strains, locus YOR144C, strain elg1, active compounds read low 0.984 | S. cerevisiae deletion strains, locus YOR184W, strain ser1, active compounds read low 0.976 | S. cerevisiae deletion strains, locus YOR316C, strain cot1, active compounds read low 0.992 | S. cerevisiae deletion strains, locus YPL055C, strain LGE1, active compounds read low 1.06 and 0.992 | S. cerevisiae deletion strains, locus YPL241C, strain CIN2, active compounds read low 1.02 | S. cerevisiae deletion strains, locus YPR119W, strain clb2, active compounds read low 0.994 | S. cerevisiae deletion strains, locus YPR141C, strain kar3, active compounds read low 0.99 | S. cerevisiae deletion strains, locus YPR163C, strain tif3, active compounds read low 0.988 | S. cerevisiae deletion strains, locus YPR167C, strain met16, active compounds read low 0.985 | S. cerevisiae deletion strains, strain wtn01, active compounds read low 0.988 | S. cerevisiae strains, strain wild type, active compounds read low 1.01
